In all, about 38,000 compounds went through this assay and about 1,200 (3.2%) showed an effect of 50% or more. The median lay at about -58%. The entries come from a sample that favours strong results as a whole.
Test system: Plasmodium falciparum
Assay: Calibr Malaria Delayed Death Assay SOP
Type: functional, organism-based
Parameters: scale not given: in the data most compounds retested in dose-response had high values
Conditions: concentration 4.99e-06 (unit not given; other assays of the set use mol/L)

| Structure (SMILES) | Percent Effect [%] |
| --- | --- |
| CCn1cc(CN2CCN(Cc3cc(C)cc(C)c3)C(=O)C2)cc1C#N | 66.78 |
| CC[C@@H](C)[C@@H](N)C(=O)Nc1cccc(-c2cnc(NCCO)nc2)c1 | -39.72 |
| O=C(O)C(F)(F)F.O=C(O)C(F)(F)F.O=C(O)C(F)(F)F.c1coc(CN2CCC3(CC2)COCCN(CCN2CCCC2)C3)c1 | -114.4 |
| CN(C)c1ncccc1CNS(=O)(=O)c1cc(F)ccc1F | -126.3 |
| COc1ccc(-n2ncc(C(C)NC3Cc4ccccc4C3)c2C)cc1 (configuration not stated) | 1.566 |
| Cc1cccc2c1ccn2CC(=O)NC[C@@H]1CCCN2CCCC[C@H]12 | 70.06 |
| CCN(CC)C(CNS(=O)(=O)c1ccc(C(N)=O)cc1)c1ccco1 (configuration not stated) | -82.08 |
| Cc1nc(Oc2ccccc2F)sc1C(=O)O | -115.2 |
| Nc1nc(CN2CCCC(Cn3cncn3)C2)nc2ccccc12 (configuration not stated) | -138.6 |
| O=C(Nc1cnn(COc2ccc(F)cc2Cl)c1)C1CC1 | 66.71 |
| CCN(CC)Cc1ccc(C(=O)NC2CCc3cc(Cl)ccc32)o1 (configuration not stated) | 54.73 |
| CN(Cc1cnn(C)c1)C(=O)C1CCCN1Cc1ccccn1 (configuration not stated) | -66.14 |
| COc1ccc2nnc(CCC(=O)Nc3nc4c(s3)CCCCC4)n2n1 | -7.858 |
| O=C(NCCN1CCOCC1)c1ccc(-n2ccc3ccccc32)s1 | 6.644 |
| CC(=O)N1[C@H](CN(C)C)C[C@@H]2CN(C(=O)c3cccc(F)c3)CC[C@@H]21.O=C(O)C(F)(F)F | -121.5 |
| O=C(C[C@@H]1COC[C@H]2CN(Cc3cccnc3)C[C@@H]12)NCC1CC1.O=C(O)C(F)(F)F.O=C(O)C(F)(F)F | -77.98 |
| Cc1cccnc1CNC[C@H]1Cn2cc(-c3ccccc3)nc2CO1 | 30.07 |
| O=C(Cc1cccc(F)c1)NC1CCCc2cn[nH]c21 (configuration not stated) | -5.228 |
| Cn1cc(NC(=O)CNC(=O)N2CCN(c3cccc(Cl)c3)CC2)cn1 | -19.66 |
| Cc1cc(-n2cccn2)ccc1CN1CCOCC(CN(C)C)C1 (configuration not stated) | 73.33 |
| COCCN1C[C@@H]2[C@@H](OC)CCN(Cc3ccsc3)[C@@H]2C1.O=C(O)C(F)(F)F.O=C(O)C(F)(F)F | 66.72 |
| NC(=O)C1CCN(C(=O)NC2CCN(CC3CCCC3)C2)CC1 (configuration not stated) | -59.5 |

| Structure (SMILES) | Percent Effect [%] |
| --- | --- |
| c1ccc(-n2nnnc2NCc2ccc3c(c2)OCO3)cc1 | -79.7 |
| Cc1csc(C(=O)N2CCCC(c3[nH]ncc3S(C)(=O)=O)C2)c1 (configuration not stated) | -79.4 |
| O=C(CN1CCCC1Cn1cncn1)Nc1ccnn1C1CCCC1 (configuration not stated) | -46.57 |
| c1ccc(C(OCCNC2CCc3ncnn3C2)c2ccccc2)cc1 (configuration not stated) | 43.54 |
| Cc1nc(CN2CCCCC2Cn2cncn2)nc2ccccc12 (configuration not stated) | -55.02 |
| COC(=O)c1ncccc1N1CCC(C(O)c2ccccc2)CC1 (configuration not stated) | -12.82 |
| COCCNC(=O)N1CCSC2(CCCCC2)C1 | -161 |
| Cc1ccc(C(=O)N2C[C@H]3CCC[C@@]3(COc3ccccn3)C2)nc1.O=C(O)C(F)(F)F.O=C(O)C(F)(F)F | 6.864 |
| CC(C)N1CCC2(CC1)CC(=O)N(Cc1cc(F)cc(F)c1)C2 | 31.53 |
| Cl.Cl.OC(CN1CCN(Cc2ccc(F)c(F)c2)CC1)C1CC1 (configuration not stated) | -18 |
| Fc1cccc(C(NCc2ncc[nH]2)c2ccccc2)c1 (configuration not stated) | 67.9 |
| COCCCNC(=O)c1ccn(-c2ccc3ccccn23)n1 | -7.182 |
| CN(C)C(=O)N1CC2(CCNCC2)c2cc(Cl)ccc21.Cl | 23.36 |
| CN(Cc1ccco1)[C@@H]1CN(Cc2cccnc2)C[C@@H]2CCCO[C@@H]21.O=C(O)C(F)(F)F.O=C(O)C(F)(F)F.O=C(O)C(F)(F)F | 27.09 |
| Cc1cccc(CN2C[C@@H]3CCCO[C@@H]3[C@H](Nc3ccccn3)C2)n1 | 55.52 |
| COCC(=O)N1C[C@H](N(C)Cc2cncnc2)[C@H]2OCCC[C@H]21 | -24 |
| O=C(c1ccco1)N1CCC2(CCCN(c3ncc(F)cn3)C2)C1 (configuration not stated) | -116 |
| CC(C)(C(=O)NCC(N)=O)c1ccccc1F | -66.81 |
| Cc1ccc(-c2cn[nH]c2C2CCCN(c3ncccn3)C2)cc1 (configuration not stated) | -2.919 |
| CN1CCN(c2ccccc2CNC(=O)CSC(F)(F)F)CC1 | 67.15 |
| Cn1c2ccc(F)cc2c2ncn(CCN3CCOCC3)c(=O)c21 | -139.8 |
| CN1CCN(Cc2nnc(C3CCN(C(CO)CO)CC3)n2C)CC1 | -107 |

| Structure (SMILES) | Percent Effect [%] |
| --- | --- |
| Cc1cnc(C)c(N2CCCC(CO)(Cc3cccc(Cl)c3)C2)n1 (configuration not stated) | -85.57 |
| O=C(NCc1cc2n(n1)CCCNC2)c1cn2cc(Cl)ccc2n1 | -49.2 |
| Fc1ccc(Sc2ccccc2CNC2=NCCN2)cc1.I | 79.96 |
| COC(=O)CN1CCN(c2nc3c(s2)c(C)nn3C)C(C)C1=O (configuration not stated) | -95.69 |
| CNC(=O)c1cc2c(nc1NCC1CC1)CCN(c1ncccn1)CC2 | -64.19 |
| c1ccc(C2(CNCc3cnc(N4CCOCC4)nc3)CC2)cc1 | -24.34 |
| CN(C)Cc1nc(-n2cnc(C(=O)NC3CCCC3)c2)n2ccccc12 | 8.682 |
| CCc1c(C)sc2c1c(N)nc(=O)n2CCCN(C)C | -156.5 |
| O=C1N(Cc2ccc(F)c(F)c2)CCCC1(O)CNCc1ncc[nH]1 (configuration not stated) | -127.8 |
| COc1ccc(C(C)NCc2ccsc2)cc1Cn1cccn1 (configuration not stated) | 71.68 |
| NC(=O)CCNCc1c(Cl)cccc1N1CCCC1 | 65.52 |
| Clc1snnc1CN1CCN(c2nccs2)CC1 | -49.26 |
| O=C(NC1CCN(CC2CC2)C1)c1ccc(N2CCC(O)CC2)cc1 (configuration not stated) | -9.255 |
| CC(C)[C@@H]1CN(CCOc2ccc(Cl)cc2)C[C@H]1NS(C)(=O)=O | 45.65 |
| Cc1csc(CNC(=O)NCC2(c3ccc4c(c3)OCO4)CC2)n1 | -58.48 |
| CN1C(=O)CC[C@]12CC[C@@H](NC(=O)NCc1cccnc1)CC2.O=C(O)C(F)(F)F | -78.37 |
| CN(C)C(=O)Cc1ccc(-c2cccc3c2CCNC3)cc1 | -89.76 |
| CN(Cc1ccccc1)CC1CC2(CO1)CN(Cc1nccs1)C2 (configuration not stated) | 3.92 |
| O=C(O)C(F)(F)F.OCCN1CCC(F)(F)C2(CCN(c3cnccn3)C2)C1 (configuration not stated) | -58.35 |
| COc1ccc(C2CCCCCN2S(N)(=O)=O)cc1 (configuration not stated) | -81.61 |
| CCn1c(SCC(=O)O)nnc1C(C)NC(=O)c1ccc(Cl)cc1 (configuration not stated) | -146.1 |
| CN(C)CC1CSCCCN1C(=O)c1ccc(C(C)(C)C)cc1 (configuration not stated) | 0.9343 |

| Structure (SMILES) | Percent Effect [%] |
| --- | --- |
| Cc1cc(C)cc(C(=O)N2CCCN(CC(N)=O)CC2)c1 | -30.23 |
| COc1ccc2c(c1)C1(CCNCC1)CC2NC1CC1.Cl.Cl (configuration not stated) | -4.171 |
| Cc1n[nH]c(C)c1-c1cc(-c2cccc(O)c2)nc(N)c1C#N | -75.89 |
| Cc1ccc(N2CCc3ncnc(N(C)C)c3CC2)nn1 | -119.5 |
| COc1ccccc1OCC(=O)NCC(O)(c1cccs1)C1CC1 (configuration not stated) | -17.87 |
| Cc1cc(C)cc(NC(=O)CC2CN(Cc3ccccc3)CCO2)c1 (configuration not stated) | -128.2 |
| CC1CCN(CCCNS(=O)(=O)c2cccc(F)c2)CC1.Cl | 53.06 |
| Cc1c(C)n(CC(O)CN2CCC(C)CC2)c2c(Cl)cccc12 (configuration not stated) | 82.43 |
| Cc1cccc(C2CCCN(C(=O)c3ccncc3)C2)n1 (configuration not stated) | -31.2 |
| Cc1ncc(CN(C)C2CCCN(c3cccnn3)C2)s1 (configuration not stated) | -24.6 |
| CCNS(=O)(=O)c1cnccc1N1CCN(CCO)CC1 | -122.2 |
| O=C1CC(N2CCN(c3ccccc3O)CC2)C(=O)N1Cc1cccs1 (configuration not stated) | -172.2 |
| CCN1C(=O)CCCC12CCCN(C(=O)c1conc1C)C2 (configuration not stated) | -139.9 |
| CN(Cc1ccncc1)Cc1nccn1Cc1ccccc1 | -44.2 |
| O=C(O)c1ccc(CNC(=O)C2CCN(Cc3ccco3)CC2)s1 | -25.63 |
| CN[C@@H](C)C(=O)N(Cc1cccc(C)c1)Cc1ccccc1OC | 83.47 |
| Cc1nccn1CCCC(=O)N1CCCN(c2cccnn2)CC1 | -112.5 |
| Cc1nc(-c2cccc(N3CCC(N4CCCC4)CC3)c2)cs1 | 70.2 |
| COC(=O)C(O)C1CCN(Cc2cccc(-n3cccn3)c2)CC1 (configuration not stated) | -42.85 |
| O=C(Cn1ccc2ccccc21)NC[C@@H]1CCCN2CCCC[C@H]12 | -17.29 |
| Cc1cccc(CN2CCc3ncnc(N4CCCC4)c3CC2)n1.O=C(O)C(F)(F)F | -17.07 |

— ChEMBL document CHEMBL3988442, “University of Dundee, Small-Polar-MMV Screening Library” (2021)
